Assay [1] has as its target Thyrotropin receptor (Homo sapiens) (UniProt P16473). Kind of assay: qHTS Assay for Antagonists of the Thyroid Stimulating Hormone Receptor (AID 488980). Further: series mostly up to about 58 µM; 0% is about no effect. The essentials:
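Cells expressing human TSHR (HEK293) are dispensed in HBSS/HEPES containing 70 uM RO 20-1724, compound is added, then TSH at EC80 (4 nM final). Antibody in lysis buffer follows, 30 minutes at room temperature before HTRF detection.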

The target of assay [2] is D(1A) dopamine receptor (Homo sapiens) (UniProt P21728). Kind of assay: HTS Assay for Allosteric Agonists of the Human D1 Dopamine Receptor: Primary Screen for Agonists (AID 488981). Further: 0% is about no effect. The procedure, abridged:
(§1)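 Tetracycline-induced HEK293 Trex D1 cells with forced coupling to calcium, loaded with no-wash calcium dye; kinetic fluorescence read 180 s after compound addition for agonism, then a further 180 s after an EC20 dopamine challenge for potentiation.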

The target is the same in assay [3]. Kind of assay: HTS Assay for Allosteric Agonists of the Human D1 Dopamine Receptor: Primary Screen for Potentiators (AID 488982). Further: potency means the concentration at half of the fitted maximal effect. The essentials:
as §1

The target is the same in assay [4]. Kind of assay: HTS Assay for Allosteric Agonists of the Human D1 Dopamine Receptor: Primary Screen for Antagonists (AID 488983).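 Further: calcium flux response to an EC80 dopamine challenge measured with no-wash dye; nearly all actives have a fitted effect of over 65% in size.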 Further: potency means the concentration at half of the fitted maximal effect. The procedure, abridged:
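Tetracycline-induced HEK293 T-REx cells expressing force-coupled D1 were plated overnight at 30 C, dye-loaded for calcium, and read kinetically. Compounds were pinned in, then an EC80 dopamine challenge followed after 180 s to reveal antagonism.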

The nature of assay [5]: Validation screen for small molecules that induce genotoxicity in human embryonic kidney (HEK293T) cells expressing luciferase-tagged ELG1 (AID 493106). Further: potency means the concentration at half of the fitted maximal effect. The procedure, abridged:
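HEK293T cells expressing luciferase-tagged ELG1 were exposed to compound or DMSO vehicle for 16 hr at 37 °C, 5% CO2. Genotoxic stress raises ELG1 levels, so increased luciferase signal after ONE-Glo addition and 30 min at room temperature marks hits.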

Assay [6] concerns the target ATPase family AAA domain-containing protein 5 (Homo sapiens) (UniProt Q96QE3). Kind of assay: Validation screen for small molecules that inhibit ELG1-dependent DNA repair in human embryonic kidney (HEK293T) cells expressing luciferase-tagged ELG1 (AID 493107).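 Further: cells co-treated with the DNA-damaging agent 5-fluorouridine alongside compound; series mostly up to about 46 µM; on the % scale 0 is the no-effect control and ±100 the full control effect; inhibitors lower the ELG1-luciferase luminescence signal; nearly all actives have a fitted effect of over 70% in size.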 The essentials:
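HEK293T cells expressing luciferase-tagged ELG1 were co-treated with 5-fluorouridine and compound or DMSO for 16 hr at 37 °C, 5% CO2. Luciferase activity was then read with ONE-Glo after 30 min at room temperature; suppressed signal indicates blocked ELG1 function.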

Assay [7] deals with Thyrotropin-releasing hormone receptor (Homo sapiens) (UniProt P34981). Kind of assay: qHTS for Small Molecule Agonists and Allosteric Enhancers of Human TRH Receptor: Validation Screen for Agonists (AID 493127;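 active means calcium activation more than 3 SD above the typical response in the agonist read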;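 further: intracellular calcium rise by fluo-8 fluorescence before TRH EC20 addition; 0% is about no effect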). Conditions: TRH receptor agonist cell assay; at 2 µM; stronger effect = higher value. The procedure, abridged: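 TRHR-expressing cells were plated overnight in serum-containing medium, then loaded with fluo-8 calcium dye at room temperature for 30 min–1.5 h. After a 10 s baseline, compound was pin-transferred and calcium fluorescence (ex 480/em 530) read kinetically for agonist response.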
Chain of Thyrotropin-releasing hormone receptor (Homo sapiens) (P34981 whole entry, looked up): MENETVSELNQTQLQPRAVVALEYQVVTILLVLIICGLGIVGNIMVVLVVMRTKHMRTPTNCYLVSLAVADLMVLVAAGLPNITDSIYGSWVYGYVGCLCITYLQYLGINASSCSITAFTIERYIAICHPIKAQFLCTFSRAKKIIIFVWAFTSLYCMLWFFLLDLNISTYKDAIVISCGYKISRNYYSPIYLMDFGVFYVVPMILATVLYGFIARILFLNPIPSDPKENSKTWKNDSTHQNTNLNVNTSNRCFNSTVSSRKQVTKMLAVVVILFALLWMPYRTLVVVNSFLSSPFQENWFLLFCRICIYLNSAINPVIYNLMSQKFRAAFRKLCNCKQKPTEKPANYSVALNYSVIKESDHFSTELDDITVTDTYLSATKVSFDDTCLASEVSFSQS
(In qHTS, concentration-response curves come from the screen itself.)

A short description of assay [8]: Nrf2 qHTS screen for inhibitors: Validation (AID 493153; active means well fitted inhibition curve with a large enough effect in the main read-out, with a control signal flat, not every such curve was filed as active). Conditions: Potency: luciferase luminescence; viability change: measured here: cytotoxicity max response. The essentials: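 A549 cells carrying an ARE-driven firefly luciferase reporter, in 5% FBS OPTI-MEM, were treated with compounds in concentration-response for 18-24 h at 37°C. Viability was read by CellTiter-Fluor fluorescence, then Nrf2 activity by luciferase luminescence.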

Inconclusive results are not listed. The source made the active and inactive calls. Unless noted, the call rests on the fitted dose curve; in most records, active means well fitted curve in the direction sought with a large enough effect; inconclusive means small, poorly fitted or top-dose-only effect, or another doubt; inactive means no such curve, though single readings can be large; an effect the other way counts as inactive or inconclusive.

Chain of ATPase family AAA domain-containing protein 5 (Homo sapiens) (Q96QE3 whole entry, looked up, the tested form may be a part): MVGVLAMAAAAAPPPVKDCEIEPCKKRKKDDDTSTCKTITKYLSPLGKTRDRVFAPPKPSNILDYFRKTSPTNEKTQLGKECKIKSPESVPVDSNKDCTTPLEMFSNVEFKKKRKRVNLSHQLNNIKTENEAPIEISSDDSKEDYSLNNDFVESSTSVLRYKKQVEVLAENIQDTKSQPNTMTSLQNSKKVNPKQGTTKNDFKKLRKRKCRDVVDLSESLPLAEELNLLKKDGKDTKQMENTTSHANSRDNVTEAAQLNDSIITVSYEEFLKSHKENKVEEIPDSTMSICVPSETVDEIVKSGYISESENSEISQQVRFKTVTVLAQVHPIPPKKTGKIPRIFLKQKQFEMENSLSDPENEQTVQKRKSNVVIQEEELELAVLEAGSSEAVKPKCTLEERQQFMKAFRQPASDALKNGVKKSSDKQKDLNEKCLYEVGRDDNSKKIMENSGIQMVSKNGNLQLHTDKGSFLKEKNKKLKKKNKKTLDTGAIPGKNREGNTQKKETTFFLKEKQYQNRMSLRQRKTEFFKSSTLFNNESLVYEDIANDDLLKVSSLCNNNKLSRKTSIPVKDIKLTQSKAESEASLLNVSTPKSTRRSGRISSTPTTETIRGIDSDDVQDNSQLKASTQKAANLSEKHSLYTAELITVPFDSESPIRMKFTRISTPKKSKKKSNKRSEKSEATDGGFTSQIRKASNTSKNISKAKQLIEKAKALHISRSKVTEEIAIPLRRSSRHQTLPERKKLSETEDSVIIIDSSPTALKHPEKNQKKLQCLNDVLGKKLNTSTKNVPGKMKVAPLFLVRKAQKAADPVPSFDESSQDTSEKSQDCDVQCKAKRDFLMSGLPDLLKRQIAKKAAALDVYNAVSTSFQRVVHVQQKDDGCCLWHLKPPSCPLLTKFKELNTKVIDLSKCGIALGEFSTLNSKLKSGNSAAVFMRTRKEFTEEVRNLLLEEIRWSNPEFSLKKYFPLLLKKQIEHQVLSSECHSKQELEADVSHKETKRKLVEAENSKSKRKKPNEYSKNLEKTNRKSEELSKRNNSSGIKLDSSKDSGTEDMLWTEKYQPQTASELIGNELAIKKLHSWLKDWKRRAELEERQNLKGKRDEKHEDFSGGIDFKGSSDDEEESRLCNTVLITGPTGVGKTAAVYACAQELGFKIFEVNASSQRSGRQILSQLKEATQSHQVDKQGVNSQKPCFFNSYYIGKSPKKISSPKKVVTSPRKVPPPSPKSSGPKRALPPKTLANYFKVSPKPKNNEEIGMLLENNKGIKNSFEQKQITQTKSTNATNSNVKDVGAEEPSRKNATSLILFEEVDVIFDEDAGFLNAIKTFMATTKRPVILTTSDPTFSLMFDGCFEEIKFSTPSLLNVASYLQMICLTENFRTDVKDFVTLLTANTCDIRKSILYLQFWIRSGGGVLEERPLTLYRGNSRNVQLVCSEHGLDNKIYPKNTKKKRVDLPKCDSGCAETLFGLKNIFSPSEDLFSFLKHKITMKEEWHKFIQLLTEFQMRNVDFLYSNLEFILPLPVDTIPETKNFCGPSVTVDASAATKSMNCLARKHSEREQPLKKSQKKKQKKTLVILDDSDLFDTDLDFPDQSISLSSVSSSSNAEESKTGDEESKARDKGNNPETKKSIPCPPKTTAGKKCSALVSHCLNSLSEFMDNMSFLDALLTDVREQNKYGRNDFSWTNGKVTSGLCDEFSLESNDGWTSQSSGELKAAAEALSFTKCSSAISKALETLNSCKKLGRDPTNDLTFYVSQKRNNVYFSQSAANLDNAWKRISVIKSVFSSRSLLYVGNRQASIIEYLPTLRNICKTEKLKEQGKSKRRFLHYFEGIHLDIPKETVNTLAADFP
Chain of Thyrotropin receptor (Homo sapiens) (P16473 whole entry, looked up): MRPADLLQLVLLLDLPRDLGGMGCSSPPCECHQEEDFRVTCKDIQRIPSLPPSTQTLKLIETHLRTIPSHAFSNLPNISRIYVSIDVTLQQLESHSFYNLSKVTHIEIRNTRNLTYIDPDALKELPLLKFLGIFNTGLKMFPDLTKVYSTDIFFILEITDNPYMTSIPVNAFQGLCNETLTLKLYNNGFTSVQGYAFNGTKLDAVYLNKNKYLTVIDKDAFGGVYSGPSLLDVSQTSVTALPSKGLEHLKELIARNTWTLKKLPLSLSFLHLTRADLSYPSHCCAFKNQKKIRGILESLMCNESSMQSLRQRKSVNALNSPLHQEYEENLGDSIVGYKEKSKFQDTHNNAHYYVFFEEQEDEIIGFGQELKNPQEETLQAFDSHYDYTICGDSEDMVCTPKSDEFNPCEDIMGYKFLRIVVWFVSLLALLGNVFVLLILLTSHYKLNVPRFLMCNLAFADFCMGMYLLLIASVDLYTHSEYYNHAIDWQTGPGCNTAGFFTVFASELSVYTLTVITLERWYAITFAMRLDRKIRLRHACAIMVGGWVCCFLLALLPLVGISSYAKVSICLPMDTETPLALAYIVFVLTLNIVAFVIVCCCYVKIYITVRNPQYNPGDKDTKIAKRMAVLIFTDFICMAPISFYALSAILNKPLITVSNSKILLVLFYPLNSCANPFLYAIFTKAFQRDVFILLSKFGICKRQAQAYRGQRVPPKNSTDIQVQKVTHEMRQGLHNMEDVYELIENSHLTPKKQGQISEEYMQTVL
Chain of D(1A) dopamine receptor (Homo sapiens) (P21728 whole entry, looked up): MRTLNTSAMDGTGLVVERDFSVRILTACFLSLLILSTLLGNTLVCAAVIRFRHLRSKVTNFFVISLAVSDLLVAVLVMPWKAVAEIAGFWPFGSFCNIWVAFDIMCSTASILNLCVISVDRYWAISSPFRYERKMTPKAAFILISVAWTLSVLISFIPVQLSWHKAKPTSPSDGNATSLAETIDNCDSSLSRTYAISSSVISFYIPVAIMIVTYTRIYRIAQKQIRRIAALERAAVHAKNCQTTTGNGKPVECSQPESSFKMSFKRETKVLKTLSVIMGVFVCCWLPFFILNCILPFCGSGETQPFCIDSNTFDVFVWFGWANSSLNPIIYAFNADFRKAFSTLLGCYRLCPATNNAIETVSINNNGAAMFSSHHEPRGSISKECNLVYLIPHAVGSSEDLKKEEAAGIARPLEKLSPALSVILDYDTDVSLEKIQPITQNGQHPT

`O=C(O)CNC(=O)C(CS)Cc1ccccc1` (stereo not given): in assay [1], the compound was classed as inactive. In addition, the Potency entry in assay [2], in assay [3], in assay [4], in assay [5], in assay [6] and in assay [8] was “inactive” throughout. The activation in assay [7] was 0.625% (inactive). Further, the viability change in assay [8] came out at 2.31%.

Consider `CCCCC/C=C\CC(O)/C=C/c1cccc(CC(O)CCCCO)n1` (stereo not given), for which the call in assay [1] was inactive. Also, the Potency result in assay [2], in assay [3], in assay [4], in assay [5] and in assay [8] was “inactive” throughout. Also, the activation in assay [7] is -2.94% (inactive). Also, the viability change in assay [8] was -0.641%.

Regarding `Oc1cc2c(cc1O)CN(C(=S)NCCc1ccc(Cl)cc1)CCC2`, in assay [1], the call was inactive. Moreover, the Potency entry in assay [2], in assay [3], in assay [5] and in assay [8] was “inactive” each time. Besides, the Potency in assay [4] is 2 µM (active). For the same compound, the activation in assay [7] was 2.62% (inactive). Also, the viability change in assay [8] was -1.93%.

In the case of `COC1=C(OC)C(=O)c2ccccc2C1=O`, the result in assay [1] was inactive. The Potency result in assay [2], in assay [3], in assay [4] and in assay [5] was “inactive” throughout. Besides, in assay [7], the activation is 0.688% (inactive).

For the compound `CC(=O)N[C@H](C(=O)O)C(C)(C)SN=O`, in assay [1], the outcome was inactive. Further, the Potency entry in assay [2], in assay [3], in assay [4], in assay [5] and in assay [8] was “inactive” each time. Besides, in assay [7], the activation is 0.812% (inactive). The viability change in assay [8] is -5%.

Take `CC(COc1ccc(/C=C/c2ccccc2)cc1)[N+](C)(C)C` (stereo not given): the outcome in assay [1] was inactive. In addition, the Potency result in assay [2], in assay [3], in assay [4], in assay [5] and in assay [6] was “inactive” each time. Further, in assay [7], the activation is 0.125% (inactive).

Regarding `CCCn1c(=O)c2[nH]c(-c3ccc(OCC(=O)NCCN)cc3)nc2n(CCC)c1=O`, in assay [1], the outcome was inactive. The Potency result in assay [2], in assay [3], in assay [4], in assay [5] and in assay [8] was “inactive” each time. The activation in assay [7] is 0.688% (inactive). For the same compound, the viability change in assay [8] was determined as 10.5%.

For the compound `COc1cccc(C(=O)NCCN2CCN(c3ccc(Cl)cc3)CC2)c1`, the compound was classed as inactive in assay [1]. Moreover, the Potency result in assay [2], in assay [3], in assay [4], in assay [5] and in assay [8] was “inactive” each time. Further, in assay [7], the activation is 0.562% (inactive). For the same compound, the viability change in assay [8] is -10%.

On to `Oc1cc(O)cc(/C=C/c2ccc(O)c(O)c2)c1`, for which, in assay [1], the call was inactive. The Potency result in assay [2] and in assay [4] was “inactive” throughout. The values for the Potency in assay [3] and in assay [5] were 580 nM (active) and 3.66 µM (active), respectively. For the same compound, the activation in assay [7] is 0.938% (inactive).

For `OC[C@H]1O[C@@H](n2cnc3c(NC4CCCCC4)ncnc32)[C@H](O)[C@@H]1O`, the call in assay [1] was inactive. Moreover, the Potency result in assay [2], in assay [3], in assay [4], in assay [5] and in assay [8] was “inactive” throughout. In assay [7], the activation is 0.562% (inactive). Further, the viability change in assay [8] worked out at 2.64%.

On to `COc1ccc(NC(=O)/C=C/c2ccc(Cl)cc2)cc1`, for which, in assay [1], the call was inactive. Further, the Potency result in assay [2], in assay [3], in assay [4] and in assay [8] was “inactive” each time. The Potency in assay [5] was 2.59 µM (active). The activation in assay [7] is 1.19% (inactive). Also, in assay [8], the viability change was -1.36%.

On to `CN1C2CCC1CC(OC(=O)C(O)c1ccccc1)C2` (stereo not given), for which the compound was classed as inactive in assay [1]. For the same compound, the Potency entry in assay [2], in assay [3], in assay [4], in assay [5] and in assay [8] was “inactive” in each case. In addition, in assay [7], the activation is 1.19% (inactive). Further, the viability change in assay [8] is -17.3%.

Turning to `COC(=O)c1c(C)[nH]c(C)c1C(=O)c1ccccc1Cc1ccccc1`, the result in assay [1] was inactive. In addition, the Potency entry in assay [2], in assay [3], in assay [4], in assay [5] and in assay [8] was “inactive” throughout. In addition, the activation in assay [7] was 7.25% (inactive). In assay [8], the viability change was -8.95%.

For the compound `CCCCCCCCCCCCCCCCCCNC(=O)OCC(COP(=O)([O-])OCC[n+]1ccsc1)OC` (stereo not given), the call in assay [1] was inactive. For the same compound, the Potency entry in assay [2], in assay [3], in assay [4], in assay [5], in assay [6] and in assay [8] was “inactive” each time. The activation in assay [7] was 0.875% (inactive). Besides, in assay [8], the viability change amounted to 1.65%.

For the compound `CN(C)C(N)=NCCC[C@H](N)C(=O)O`, the outcome in assay [1] was inactive. In addition, the Potency result in assay [2], in assay [3], in assay [4], in assay [5], in assay [6] and in assay [8] was “inactive” each time. In addition, the activation in assay [7] was 0.188% (inactive). In addition, the viability change in assay [8] is -5.79%.

For the compound `O=c1[nH]c2cc([N+](=O)[O-])c([N+](=O)[O-])cc2[nH]c1=O`, in assay [1], the outcome was inactive. The Potency result in assay [2], in assay [3], in assay [4], in assay [5] and in assay [8] was “inactive” each time. Further, the activation in assay [7] is 1.31% (inactive). Further, the viability change in assay [8] amounted to 0.435%.

For the compound `CN1CCc2ccccc2Cc2[nH]c3ccccc3c2CC1`, the compound was classed as inactive in assay [1]. Further, the Potency entry in assay [2], in assay [3], in assay [5] and in assay [8] was “inactive” in each case. For the same compound, the Potency in assay [4] was 0.355 µM (active). Besides, in assay [7], the activation was 0.5% (inactive). The viability change in assay [8] is -10.2%.

With `O=C(O)c1cc([N+](=O)[O-])ccc1NCCCc1ccccc1`, the call in assay [1] was inactive. For the same compound, the Potency result in assay [2], in assay [3], in assay [4], in assay [5] and in assay [6] was “inactive” throughout. Moreover, the activation in assay [7] was 0% (inactive).

In the case of `COc1ccc(/C=C/C(=O)Nc2ccccc2C(=O)O)cc1OC`, the compound was classed as inactive in assay [1]. Further, the Potency entry in assay [2], in assay [3] and in assay [4] was “inactive” throughout. Besides, in assay [5], the Potency was 1.64 µM (active). The activation in assay [7] was -5.44% (inactive).

For `NCCSSCCN`, in assay [1], the outcome was inactive. The Potency entry in assay [2], in assay [3], in assay [4], in assay [5], in assay [6] and in assay [8] was “inactive” throughout. Besides, the activation in assay [7] is -0.375% (inactive). Also, the viability change in assay [8] is -6.08%.

`N#C/C(=C\c1c[nH]c2ccccc12)C(=O)c1ccc(O)c(O)c1`: in assay [1], the compound was classed as inactive. Besides, the Potency result in assay [2], in assay [3], in assay [4], in assay [5] and in assay [8] was “inactive” in each case. In assay [7], the activation was 0.438% (inactive). Besides, the viability change in assay [8] is -8.11%.

As for `NCCNC(=O)c1ncsc1-c1cccc(F)c1`, in assay [1], the result was inactive. The Potency result in assay [2], in assay [3], in assay [4], in assay [5], in assay [6] and in assay [8] was “inactive” throughout. Moreover, the activation in assay [7] was -2.38% (inactive). In addition, the viability change in assay [8] was 1.7%.

`O=C1NC(O)=NC1(c1ccccc1)c1ccccc1`: in assay [1], the outcome was inactive. The Potency entry in assay [2], in assay [3], in assay [4], in assay [5] and in assay [6] was “inactive” throughout. For the same compound, the activation in assay [7] is 0.125% (inactive).
